According to ChEMBL document CHEMBL1961873, “Compounds: GSK PKIS; Assays: Nanosyn kinase panel” (2012):

Legend:
[1] = target: Tyrosine-protein kinase receptor UFO (Homo sapiens) (UniProt P30530); settings: at 1 µM
[2] = target: Tyrosine-protein kinase Blk (Homo sapiens) (UniProt P51451); settings: at 0.1 µM
[3] = target: Tyrosine-protein kinase Blk (Homo sapiens) (UniProt P51451); settings: at 1 µM
[4] = target: T1, Cytoplasmic tyrosine-protein kinase BMX (Homo sapiens) (UniProt P51813); settings: at 0.1 µM
T1 sequence (whole entry): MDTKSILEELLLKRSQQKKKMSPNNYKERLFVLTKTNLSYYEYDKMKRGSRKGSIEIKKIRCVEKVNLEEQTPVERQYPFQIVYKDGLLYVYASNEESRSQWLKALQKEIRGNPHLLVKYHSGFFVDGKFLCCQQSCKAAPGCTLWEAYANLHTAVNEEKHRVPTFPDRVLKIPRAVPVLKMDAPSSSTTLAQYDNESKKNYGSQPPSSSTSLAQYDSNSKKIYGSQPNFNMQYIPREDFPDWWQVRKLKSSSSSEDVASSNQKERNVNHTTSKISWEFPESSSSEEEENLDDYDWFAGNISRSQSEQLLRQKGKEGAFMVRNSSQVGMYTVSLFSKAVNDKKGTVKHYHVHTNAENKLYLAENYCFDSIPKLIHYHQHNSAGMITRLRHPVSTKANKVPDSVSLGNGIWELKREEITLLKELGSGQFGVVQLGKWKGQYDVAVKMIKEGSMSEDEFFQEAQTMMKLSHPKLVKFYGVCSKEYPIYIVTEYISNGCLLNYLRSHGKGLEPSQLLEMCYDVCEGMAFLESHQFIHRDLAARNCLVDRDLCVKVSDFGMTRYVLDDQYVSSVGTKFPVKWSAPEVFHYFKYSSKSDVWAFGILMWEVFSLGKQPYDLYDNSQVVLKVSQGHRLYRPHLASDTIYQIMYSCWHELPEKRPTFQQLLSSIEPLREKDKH

[5] = target: T1, Cytoplasmic tyrosine-protein kinase BMX (Homo sapiens); settings: at 1 µM
[6] = target: Protein-tyrosine kinase 6 (Homo sapiens) (UniProt Q13882); settings: at 0.1 µM
[7] = target: Protein-tyrosine kinase 6 (Homo sapiens) (UniProt Q13882); settings: at 1 µM
[8] = target: Tyrosine-protein kinase BTK (Homo sapiens) (UniProt Q06187); settings: at 0.1 µM
[9] = target: Tyrosine-protein kinase BTK (Homo sapiens) (UniProt Q06187); settings: at 1 µM
[10] = target: Tyrosine-protein kinase CSK (Homo sapiens) (UniProt P41240); settings: at 0.1 µM
[11] = target: Tyrosine-protein kinase CSK (Homo sapiens) (UniProt P41240); settings: at 1 µM
[12] = target: T2, Discoidin domain-containing receptor 2 (Homo sapiens) (UniProt Q16832); settings: at 0.1 µM
T2 sequence (whole entry): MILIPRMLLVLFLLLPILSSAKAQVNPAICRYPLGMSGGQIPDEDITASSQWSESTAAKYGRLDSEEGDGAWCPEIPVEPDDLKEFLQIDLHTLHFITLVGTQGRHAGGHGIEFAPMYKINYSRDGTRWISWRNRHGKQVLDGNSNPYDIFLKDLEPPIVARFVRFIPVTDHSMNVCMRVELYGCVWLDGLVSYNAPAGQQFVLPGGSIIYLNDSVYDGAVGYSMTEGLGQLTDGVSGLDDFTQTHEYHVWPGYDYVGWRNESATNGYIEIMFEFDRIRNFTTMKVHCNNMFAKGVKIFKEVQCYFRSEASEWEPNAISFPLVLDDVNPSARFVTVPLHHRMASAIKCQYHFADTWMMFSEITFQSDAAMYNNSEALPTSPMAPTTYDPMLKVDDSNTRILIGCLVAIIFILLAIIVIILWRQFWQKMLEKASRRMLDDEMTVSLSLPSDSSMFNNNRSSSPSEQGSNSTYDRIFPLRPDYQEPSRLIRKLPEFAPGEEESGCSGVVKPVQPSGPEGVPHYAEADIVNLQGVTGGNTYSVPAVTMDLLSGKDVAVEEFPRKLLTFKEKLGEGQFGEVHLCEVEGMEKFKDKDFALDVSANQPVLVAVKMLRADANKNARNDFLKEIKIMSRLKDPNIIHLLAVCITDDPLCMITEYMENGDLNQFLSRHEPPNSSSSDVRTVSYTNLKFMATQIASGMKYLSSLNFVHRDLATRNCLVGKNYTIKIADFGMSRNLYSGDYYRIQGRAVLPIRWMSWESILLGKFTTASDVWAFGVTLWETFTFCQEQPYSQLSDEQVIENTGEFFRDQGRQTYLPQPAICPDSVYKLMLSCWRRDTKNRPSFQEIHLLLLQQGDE

[13] = target: T2, Discoidin domain-containing receptor 2 (Homo sapiens); settings: at 1 µM
[14] = target: Epidermal growth factor receptor (Homo sapiens) (UniProt P00533); settings: at 0.1 µM
[15] = target: Epidermal growth factor receptor (Homo sapiens) (UniProt P00533); settings: at 1 µM
[16] = system: Epidermal growth factor receptor (Homo sapiens), P00533 [L858R]; settings: at 0.1 µM
[17] = system: Epidermal growth factor receptor (Homo sapiens), P00533 [L858R]; settings: at 1 µM
[18] = system: Epidermal growth factor receptor (Homo sapiens), P00533 [L861Q]; settings: at 0.1 µM
[19] = system: Epidermal growth factor receptor (Homo sapiens), P00533 [L861Q]; settings: at 1 µM
[20] = system: Epidermal growth factor receptor (Homo sapiens), P00533 [T790M]; settings: at 0.1 µM
Chain of Epidermal growth factor receptor (Homo sapiens), P00533 [T790M] (P00533 whole entry T790M): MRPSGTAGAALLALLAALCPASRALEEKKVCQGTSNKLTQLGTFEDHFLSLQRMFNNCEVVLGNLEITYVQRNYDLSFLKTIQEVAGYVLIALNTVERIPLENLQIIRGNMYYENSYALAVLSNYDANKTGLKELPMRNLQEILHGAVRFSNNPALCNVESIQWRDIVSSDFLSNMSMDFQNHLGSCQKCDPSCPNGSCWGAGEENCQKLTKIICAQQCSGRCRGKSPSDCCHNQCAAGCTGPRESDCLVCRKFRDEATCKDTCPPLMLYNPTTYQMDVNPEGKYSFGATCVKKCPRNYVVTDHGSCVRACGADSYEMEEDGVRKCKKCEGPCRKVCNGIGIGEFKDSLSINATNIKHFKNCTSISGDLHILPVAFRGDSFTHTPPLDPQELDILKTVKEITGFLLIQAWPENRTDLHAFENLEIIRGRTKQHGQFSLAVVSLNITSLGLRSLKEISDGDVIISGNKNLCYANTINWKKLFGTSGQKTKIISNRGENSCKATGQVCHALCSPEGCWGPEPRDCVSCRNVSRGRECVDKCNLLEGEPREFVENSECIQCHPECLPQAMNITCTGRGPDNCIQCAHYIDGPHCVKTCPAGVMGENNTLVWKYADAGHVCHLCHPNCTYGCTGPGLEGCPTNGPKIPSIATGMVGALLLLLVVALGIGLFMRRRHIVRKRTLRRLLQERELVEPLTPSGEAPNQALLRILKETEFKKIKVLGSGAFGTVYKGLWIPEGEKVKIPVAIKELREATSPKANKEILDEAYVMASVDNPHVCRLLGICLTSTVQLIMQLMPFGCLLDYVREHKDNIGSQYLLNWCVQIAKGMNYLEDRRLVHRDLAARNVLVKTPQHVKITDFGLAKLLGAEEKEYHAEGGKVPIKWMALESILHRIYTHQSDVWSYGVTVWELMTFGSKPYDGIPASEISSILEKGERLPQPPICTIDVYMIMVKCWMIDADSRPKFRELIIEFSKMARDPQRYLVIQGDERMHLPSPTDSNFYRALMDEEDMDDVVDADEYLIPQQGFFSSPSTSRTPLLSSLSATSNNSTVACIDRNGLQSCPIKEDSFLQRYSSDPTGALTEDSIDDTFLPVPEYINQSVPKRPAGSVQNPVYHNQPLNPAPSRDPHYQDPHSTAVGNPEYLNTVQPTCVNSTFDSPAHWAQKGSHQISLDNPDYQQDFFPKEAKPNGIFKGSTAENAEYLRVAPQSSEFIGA

Chain of Epidermal growth factor receptor (Homo sapiens), P00533 [L858R] (P00533 whole entry L858R): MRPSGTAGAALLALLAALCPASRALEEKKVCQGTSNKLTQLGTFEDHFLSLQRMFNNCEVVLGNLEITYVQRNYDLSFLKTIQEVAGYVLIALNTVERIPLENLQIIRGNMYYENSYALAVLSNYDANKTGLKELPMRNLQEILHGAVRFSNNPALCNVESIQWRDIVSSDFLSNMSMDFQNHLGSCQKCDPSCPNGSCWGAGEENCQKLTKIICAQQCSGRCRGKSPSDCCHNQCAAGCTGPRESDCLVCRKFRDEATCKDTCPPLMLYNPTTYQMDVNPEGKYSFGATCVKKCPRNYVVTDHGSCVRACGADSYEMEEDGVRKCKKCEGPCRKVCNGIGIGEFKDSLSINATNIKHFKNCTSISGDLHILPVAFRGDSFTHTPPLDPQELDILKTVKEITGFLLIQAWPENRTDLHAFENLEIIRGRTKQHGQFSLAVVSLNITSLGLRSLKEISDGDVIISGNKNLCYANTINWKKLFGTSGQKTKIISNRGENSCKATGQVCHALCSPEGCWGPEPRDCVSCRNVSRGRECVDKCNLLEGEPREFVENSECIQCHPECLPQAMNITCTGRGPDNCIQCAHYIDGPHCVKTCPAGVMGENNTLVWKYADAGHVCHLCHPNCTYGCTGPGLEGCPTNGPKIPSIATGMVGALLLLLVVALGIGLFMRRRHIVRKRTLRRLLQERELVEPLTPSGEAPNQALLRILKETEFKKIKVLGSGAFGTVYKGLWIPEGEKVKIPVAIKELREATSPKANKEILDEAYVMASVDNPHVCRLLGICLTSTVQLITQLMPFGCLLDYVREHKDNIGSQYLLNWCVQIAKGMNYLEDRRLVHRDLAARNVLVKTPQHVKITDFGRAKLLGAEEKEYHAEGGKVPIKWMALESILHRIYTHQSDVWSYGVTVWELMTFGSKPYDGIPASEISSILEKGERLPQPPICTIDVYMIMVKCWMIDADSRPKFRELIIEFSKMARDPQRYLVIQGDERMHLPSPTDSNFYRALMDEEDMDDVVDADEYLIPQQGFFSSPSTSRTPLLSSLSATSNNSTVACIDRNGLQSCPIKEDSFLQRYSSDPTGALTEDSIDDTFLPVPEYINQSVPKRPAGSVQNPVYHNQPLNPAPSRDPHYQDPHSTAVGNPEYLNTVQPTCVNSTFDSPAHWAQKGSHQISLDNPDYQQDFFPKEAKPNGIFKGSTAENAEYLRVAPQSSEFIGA
Chain of Tyrosine-protein kinase Blk (Homo sapiens) (P51451 2-505 limits assumed): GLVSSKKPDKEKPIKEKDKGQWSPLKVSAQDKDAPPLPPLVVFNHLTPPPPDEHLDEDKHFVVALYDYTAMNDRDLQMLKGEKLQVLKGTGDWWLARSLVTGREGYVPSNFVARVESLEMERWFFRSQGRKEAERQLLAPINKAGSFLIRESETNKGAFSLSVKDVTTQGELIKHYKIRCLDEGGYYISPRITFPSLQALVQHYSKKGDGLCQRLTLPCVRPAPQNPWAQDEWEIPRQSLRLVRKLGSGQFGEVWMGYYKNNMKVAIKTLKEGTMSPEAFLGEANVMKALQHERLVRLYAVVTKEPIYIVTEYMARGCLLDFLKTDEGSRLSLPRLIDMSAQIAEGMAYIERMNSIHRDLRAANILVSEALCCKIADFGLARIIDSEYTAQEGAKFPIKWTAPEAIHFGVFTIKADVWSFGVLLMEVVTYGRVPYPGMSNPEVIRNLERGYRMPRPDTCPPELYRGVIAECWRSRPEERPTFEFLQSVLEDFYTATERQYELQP
Chain of Epidermal growth factor receptor (Homo sapiens) (P00533 whole entry): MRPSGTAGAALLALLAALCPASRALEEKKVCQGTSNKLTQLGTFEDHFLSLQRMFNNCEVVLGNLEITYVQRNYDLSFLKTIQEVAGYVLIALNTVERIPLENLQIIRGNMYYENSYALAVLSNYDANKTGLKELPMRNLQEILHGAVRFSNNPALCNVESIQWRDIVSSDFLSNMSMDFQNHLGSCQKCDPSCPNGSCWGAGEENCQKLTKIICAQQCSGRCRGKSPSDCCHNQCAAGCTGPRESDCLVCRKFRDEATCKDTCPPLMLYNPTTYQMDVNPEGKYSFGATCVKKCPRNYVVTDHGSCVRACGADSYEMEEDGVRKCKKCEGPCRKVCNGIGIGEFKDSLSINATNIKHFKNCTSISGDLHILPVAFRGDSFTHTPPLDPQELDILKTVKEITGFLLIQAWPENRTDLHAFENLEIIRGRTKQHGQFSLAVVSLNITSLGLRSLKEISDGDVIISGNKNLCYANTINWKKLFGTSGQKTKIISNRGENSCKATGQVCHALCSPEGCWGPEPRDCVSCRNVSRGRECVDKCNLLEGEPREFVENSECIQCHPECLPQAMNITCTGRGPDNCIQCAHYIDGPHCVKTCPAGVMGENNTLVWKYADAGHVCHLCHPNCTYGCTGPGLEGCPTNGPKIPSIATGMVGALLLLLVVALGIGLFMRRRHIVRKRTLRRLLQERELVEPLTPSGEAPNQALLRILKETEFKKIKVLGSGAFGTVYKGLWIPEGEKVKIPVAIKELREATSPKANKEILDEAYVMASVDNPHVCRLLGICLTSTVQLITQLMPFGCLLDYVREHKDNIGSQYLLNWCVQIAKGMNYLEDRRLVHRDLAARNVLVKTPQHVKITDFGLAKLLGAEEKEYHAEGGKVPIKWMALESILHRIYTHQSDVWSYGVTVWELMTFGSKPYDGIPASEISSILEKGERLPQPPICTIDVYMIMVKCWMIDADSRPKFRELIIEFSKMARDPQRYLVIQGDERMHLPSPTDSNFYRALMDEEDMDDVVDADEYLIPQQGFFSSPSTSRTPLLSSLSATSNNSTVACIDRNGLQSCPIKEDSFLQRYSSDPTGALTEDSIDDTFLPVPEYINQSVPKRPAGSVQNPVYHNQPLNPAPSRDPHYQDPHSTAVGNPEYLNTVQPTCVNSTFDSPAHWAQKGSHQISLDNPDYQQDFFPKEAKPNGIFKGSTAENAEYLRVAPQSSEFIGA
Chain of Tyrosine-protein kinase BTK (Homo sapiens) (Q06187 whole entry): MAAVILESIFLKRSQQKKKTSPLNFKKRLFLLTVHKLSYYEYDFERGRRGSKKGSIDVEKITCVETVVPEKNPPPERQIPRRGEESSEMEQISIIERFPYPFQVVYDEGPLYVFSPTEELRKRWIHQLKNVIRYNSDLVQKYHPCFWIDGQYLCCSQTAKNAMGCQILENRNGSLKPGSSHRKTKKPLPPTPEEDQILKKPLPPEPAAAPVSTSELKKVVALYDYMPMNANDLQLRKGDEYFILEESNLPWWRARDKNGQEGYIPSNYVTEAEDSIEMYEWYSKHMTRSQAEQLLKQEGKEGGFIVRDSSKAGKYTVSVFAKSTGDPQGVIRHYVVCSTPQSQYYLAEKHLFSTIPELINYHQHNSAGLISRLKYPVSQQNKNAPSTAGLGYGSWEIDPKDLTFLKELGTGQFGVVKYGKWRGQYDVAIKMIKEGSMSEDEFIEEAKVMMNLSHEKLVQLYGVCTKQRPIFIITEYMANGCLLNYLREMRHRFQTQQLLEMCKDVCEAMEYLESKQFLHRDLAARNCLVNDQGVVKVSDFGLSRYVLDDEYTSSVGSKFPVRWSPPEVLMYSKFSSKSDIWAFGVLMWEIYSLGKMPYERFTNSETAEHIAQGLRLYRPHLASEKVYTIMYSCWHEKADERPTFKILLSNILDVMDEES

Structure (SMILES) | inhibition [1] | inhibition [2] | inhibition [3] | inhibition [4] | inhibition [5] | inhibition [6] | inhibition [7] | inhibition [8] | inhibition [9] | inhibition [10] | inhibition [11] | inhibition [12] | inhibition [13] | inhibition [14] | inhibition [15] | inhibition [16] | inhibition [17] | inhibition [18] | inhibition [19] | inhibition [20]
CNC(=O)c1cncc(/C=C/c2c(C)cccc2C)c1 | 3.27% | -1.68% | 16.2% | 6.81% | 42.4% | 13.4% | 61.9% | -1.07% | 7.27% | 5.83% | 24.6% | 7.93% | 36.8% | -2.83% | 5.96% | 7.48% | 41.4% | 1.86% | 8.46% | -0.41%
Cc1ccc(C(=O)NC2CCC2)cc1-c1ccc(C(=O)NCC2CC2)cc1 | -1.14% | 2.1% | 1.49% | 8.25% | 2.61% | 1.28% | 1.95% | 0.87% | 0.88% | -0.66% | 0.62% | 0.33% | 1.1% | 10.4% | 7.15% | 3.77% | 4.05% | 4.21% | 4.15% | 1.73%
N#Cc1ccc(Oc2nccc(-c3c(-c4ccc(F)cc4)ncn3C3CCNCC3)n2)cc1 | -3.22% | 2.21% | 3.73% | 3.25% | 4.26% | 4.1% | 4.81% | -1.09% | 0.54% | 0.79% | 0.87% | 6.23% | 6.42% | -1.1% | 2.76% | -0.31% | 7.36% | 3.45% | 3.57% | 1.89%
Fc1ccc(-c2ncn(C3CCNCC3)c2-c2ccnc(Oc3ccc(Oc4ccccc4)cc3)n2)cc1 | -7.71% | 3.8% | 3.79% | 3.11% | 6.45% | 1.09% | 1.93% | -2.01% | 0.33% | 0.47% | 3.28% | 2.83% | 14.8% | 2.08% | 4.02% | -0.18% | 11.3% | 2.06% | 6.3% | 1.46%
COc1cc2ncn(-c3cc(OCc4cccs4)c(C(N)=O)s3)c2cc1OC | 1.31% | 0.4% | 18.6% | -4.41% | 3.5% | 2.12% | 7.01% | -2.66% | -0.98% | 4.25% | 9.5% | 3.95% | 4.63% | -1.17% | 1.76% | 4.34% | 18.5% | 2.87% | 7.86% | 1.54%
NC(=O)c1cc(-c2ccncc2)cc(-c2ccccc2)c1N | -6.8% | 3.86% | 17.5% | 11.8% | 49.6% | 5.89% | 36.9% | 1.6% | 11.8% | 5.98% | 16.1% | 4.49% | 27.6% | 8.28% | 18% | 4.58% | 39.7% | 3.24% | 11.9% | 1.64%
CN(c1ccc(NC(=O)Nc2c(Cl)cccc2Cl)cc1)c1ccnc(Nc2cccc(CS(C)(=O)=O)c2)n1 | 28.6% | 37.2% | 75% | 47.1% | 73.5% | 10.8% | 44% | 18.8% | 26.5% | 10.6% | 19.5% | 11.1% | 26.9% | 2.38% | 5.8% | 1.91% | 8.57% | 4.35% | 7.45% | 1.27%
O=C(Nc1n[nH]c2cc(-c3cc(F)ccc3F)ccc12)C1CC1 | -2.71% | 1.38% | 4.54% | 1.69% | 3.35% | 1.78% | 2.23% | -1.19% | -2.01% | 3.87% | 2.29% | 2.61% | 4.77% | 1.18% | 2.02% | 1.19% | 3.64% | 2.35% | -0.56% | 0.87%
O=C(Nc1ccc(Oc2ccc3[nH]c(NC(=O)c4ccccc4)nc3c2)cc1)Nc1cc(C(F)(F)F)ccc1F | 19.2% | 2.56% | 4.59% | 1.13% | 2.54% | 3.52% | 8.39% | 0.7% | 3.03% | 2.64% | 11.7% | 24.4% | 78.7% | -0.35% | 1.11% | 7.18% | 6.93% | 2.47% | 3.54% | 2.22%
COc1cc2ncn(-c3cc(OCc4ccccc4C(F)(F)F)c(C(C)=O)s3)c2cc1OC | -1.92% | 3.79% | 4.29% | 4.87% | 2.58% | -3.46% | 3.98% | 1.17% | 1.75% | 0.53% | 3.13% | 3.54% | 5.22% | -0.8% | 1.81% | -2.47% | 3.36% | 1.73% | 0.09% | 2.46%
C[C@@H](Oc1cc(-n2cnc3ccc(OC4CCN(C)CC4)cc32)sc1C(N)=O)c1ccccc1Cl | -3.62% | -0.86% | -0.94% | 4% | 6.6% | 2.72% | 3.15% | -4.65% | -3.35% | 2.4% | 5.07% | 1.72% | 4.56% | 0.49% | 3.58% | 1.45% | 3.56% | 2.71% | 4.46% | 0.91%
CCc1cccc(CC)c1/C=C/c1cncc(C(=O)NC)c1 | -1.28% | 2.14% | 4.46% | 0.51% | 4.87% | 2.78% | 3.98% | 2.48% | 2.98% | 1.29% | 0.54% | 1.3% | 6.62% | 3.24% | 6.32% | 4.88% | 3.92% | 1.32% | 2.46% | 2.4%
NS(=O)(=O)c1ccc(Nc2cc(-c3ccc(O)c(F)c3)n[nH]2)cc1 | 1.05% | -1.01% | 12.1% | -5.24% | -1.41% | -4.55% | -9.05% | -1.3% | -0.82% | -8.87% | -6.35% | -0.38% | 18.8% | 0.49% | 3.68% | -2.81% | -2% | -1.84% | 0.29% | -1.07%
